# Results filed as inconclusive are left out. Calls of active or inactive are those of the source. How the source made its calls: active means hit-call score of the fitted dose curve at least 0.9, where 1 is the maximum; inconclusive means response in the unintended direction; inactive means score below 0.9.
# Test: ATG_M_61_EcoTox2: Attagene TRANS-FACTORIAL EcoTox-2 HepG2 Assay for M61 Transcription Factor (Internal Marker)
# Description: ATG_EcoTox2 is a cell-based, multiplexed assay created by modifying the existing Attagene TRANS-FACTORIAL system to include a panel of nuclear receptors from some or all the following species: human (Homo sapiens), african clawed frog (Xenopus laevis), rainbow trout (Oncorhynchus mykiss), japanese medaka (Oryzias latipes), and zebrafish (Danio rerio). The ECOTOX2-FACTORIAL format uses HepG2, a human liver cell line, with measurements taken at 24 hours after chemical dosing in a 24-well plate. ATG_M_61_EcoTox2 is one of 29 assay components calculated in the ATG_EcoTox2 assay. It is designed to make measurements of mRNA induction, a form of inducible reporter, as detected with fluorescence intensity signals by Reverse transcription polymerase chain reaction (RT-PCR) and Capillary electrophoresis technology.The assay endpoint ATG_M_61_EcoTox2 was analyzed in the positive analysis fitting direction relative to DMSO as the negative control and baseline of activity. Using a type of inducible reporter, measures of mRNA for gain-of-signal activity can be used to understand the background control at the transcription factor-level as they relate to the gene. Furthermore, this assay endpoint can be referred to as a secondary readout, because this assay has produced multiple assay endpoints where this one serves a background control function. To generalize the intended target to other relatable targets, this assay endpoint is annotated to the background measurement intended target family, where the subfamily is internal marker.
# Human liver HepG2 cells are transiently transfected with multiple reporter transcription units (MRTUs) in 6-well plates using FuGene 6 reagent (Roche; 3 ml FuGene/1 mg DNA). The MRTU constructs are regulated by a cis-regulating element (promoter). Each RTU expresses a GAL4-UAS that regulates the transcription of a nearby target reporter gene sequence. A major difference between the CIS and TRANS system is that in CIS activities of endogenous TFs are measured, whereas the TRANS assay evaluates changes in activities of exogenous, chimeric NR-Gal4 proteins. […] At the end of 24 hour incubation, total RNA was isolated using TriZol reagent (Invitrogen). The isolated RNA is then reverse-transcribed using oligo(dT) primer and Mo-MLV reverse transcriptase (Invitrogen) with DNAse I (Ambion) treatment for 30 min. The one-tenth of the produced cDNA was amplified by PCR using Taq DNA polymerase (Invitrogen) and two reporter sequence-specific primers. The PCR products were fluorescently labeled by primer extension with 6-arboxyfluorescein (6-FAM) 5'-labeled reporter sequence-specific primer (2 min at 95 C, 20 s at 68 C and 10 min at 72 C) and these products were digested with 5U of HpaI (New England Biolabs) for 2h at 37 C. The fragments were purified using Qiaquick PCR columns (Qiagen), analyzed on an ABI 3130xL genetic analyzer (Applied Biosystems) with peak positions identified by using a set of X-rhodamine (ROX)-labeled MapMarker1000 molecular weight standards (BioVentures). The raw capillary electrophoresis data was processed using Attagraph software (Attagene).
row,Structure (SMILES),outcome
1,CC(C)OC(=O)C(C)(C)Oc1ccc(C(=O)c2ccc(Cl)cc2)cc1,inactive
2,C[C@]12C=CC(=O)C=C1CC[C@@H]1[C@@H]2C(=O)C[C@@]2(C)[C@H]1CC[C@]2(O)C(=O)CO,inactive
3,Cc1c(C)c2c(c(C)c1O)CCC(C)(COc1ccc(CC3SC(=O)NC3=O)cc1)O2 (stereo unspecified),inactive
4,CC(c1cc2ccccc2s1)N(O)C(N)=O (stereo unspecified),inactive
5,CC(C)(Oc1ccc(Cl)cc1)C(=O)O,inactive
6,CC(C)(Oc1ccc(C2CC2(Cl)Cl)cc1)C(=O)O (stereo unspecified),inactive
7,Cc1nc(-c2ccc(C(F)(F)F)cc2)sc1C(=O)NCc1ccc(OC(C)(C)C(=O)O)cc1,inactive
8,CN(CCOc1ccc(CC2SC(=O)NC2=O)cc1)c1ccccn1 (stereo unspecified),inactive
9,C=C(c1ccc(C(=O)O)cc1)c1cc2c(cc1C)C(C)(C)CCC2(C)C,inactive
10,Cc1cccc(Nc2cc(Cl)nc(SCC(=O)O)n2)c1C,inactive
11,CC(C)(Oc1ccc(CCNC(=O)c2ccc(Cl)cc2)cc1)C(=O)O,inactive
